The values below come from the supplement of paper PMC8183993.

Structures can show the parent of a compound that is named as a salt. ± gives the standard deviation of the averaged measurements. Whole data set: some 3,200 compounds, median “nuclei count (viability) relative to DMSO” near 99, cut for the lowest 2% near 16. The entries come from a sample that favours the lowest values as a whole.

The subject of the experiment is U2OS. In words: nuclei count (viability) relative to DMSO (% of DMSO); higher = more viable cells. To be noted: 10 µM; 24 h. The protocol:
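Primary image-based screen in U2OS cells: compounds at 10 uM for 24 h, then a 1 h o-propargyl-puromycin (OPP) pulse, click labelling, and high-throughput microscopy. Mean cytoplasmic OPP intensity and nuclei count were normalised to DMSO wells within each plate (DMSO = 100) and averaged over triplicate plates.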
As to `Oc1ccc2c3c1O[C@H]1c4[nH]c5c(c4C[C@@]4(O)[C@@H](C2)N(CC2CC2)CC[C@]314)C[C@@]1(O)[C@H]2Cc3ccc(O)c4c3[C@@]1(CCN2CC1CC1)[C@H]5O4` [nor-Binaltorphimine dihydrochloride], the nuclei count stood at 99.1.

`O=C1CC[C@@]2(O)[C@H]3Cc4ccc(O)c5c4[C@@]2(CCN3CC2CC2)[C@H]1O5` [Naltrexone hydrochloride dihydrate] returned a nuclei count of 105.

The compound `O=C1/C(=C/c2ccccc2)C[C@@]2(O)[C@H]3Cc4ccc(O)c5c4[C@@]2(CCN3CC2CC2)[C@H]1O5` [BNTX maleate] showed a nuclei count of 3.38.

As for `CCN(CC)CCO[C@H]1CC[C@@]2(C)C(=CC[C@@H]3[C@@H]2CC[C@]2(C)C(=O)CC[C@@H]32)C1`, the nuclei count amounted to 97.

As to `CC(=O)O[C@H]1CC[C@@]2(C)C(=CC[C@@H]3[C@@H]2CC[C@]2(C)C(=O)CC[C@@H]32)C1` [Dehydroisoandosterone 3-acetate], the nuclei count is 96.3.

In turn, `C[C@@H]1CC[C@@]2(OC1)O[C@H]1C[C@H]3[C@@H]4CC=C5C[C@@H](O[C@@H]6O[C@H](CO)[C@@H](O[C@@H]7O[C@@H](C)[C@H](O)[C@@H](O)[C@H]7O)[C@H](O)[C@H]6O[C@@H]6O[C@@H](C)[C@H](O)[C@@H](O)[C@H]6O)CC[C@]5(C)[C@H]4CC[C@]3(C)[C@H]1[C@@H]2C` [Dioscin (Collettiside III)] had a nuclei count of 9.01.

The compound `CO[C@@H]1[C@H](OC(=O)NC(=O)CCl)CC[C@]2(CO2)[C@H]1[C@@]1(C)O[C@@H]1CC=C(C)C` returned a nuclei count of 92.6.

`Cc1onc(O)c1C[C@H](N)C(=O)O` came in with a nuclei count of 102.

In turn, `CCC(=O)CCCCC[C@@H]1NC(=O)[C@H]2CCCCN2C(=O)[C@H]([C@@H](C)CC)NC(=O)[C@H](Cc2cn(OC)c3ccccc23)NC1=O` [Apicidin] had a nuclei count of 54.1 ± 37.

Compound `CN(C(=O)Cc1ccccc1)C(CN1CCCC1)c1ccccc1` (stereo unspecified) [N-MPPP Hydrochloride] came in with a nuclei count of 87.9.

For `CN[C@@H]1C[C@H]2O[C@@](C)([C@@H]1OC)n1c3ccccc3c3c4c(c5c6ccccc6n2c5c31)C(=O)NC4` [Staurosporine], the nuclei count stood at 10.1.

In the case of `O=C1NC(=O)c2c1c1c3ccccc3n3c1c1c2c2ccccc2n1[C@H]1CC[C@@H]3O1`, the nuclei count was determined as 60.9.

As for `O=C1CN=C(c2cccc(Br)c2)c2oc3ccccc3c2N1`, the nuclei count stood at 78.5.

Take `Clc1ccccc1C(c1ccccc1)(c1ccccc1)n1cccn1`: the nuclei count was 102.

For `CC(C)(c1ccc(OCC2CO2)cc1)c1ccc(OCC2CO2)cc1` (stereo unspecified), the nuclei count was found to be 86.6 ± 6.1.

In turn, `CCN1C[C@]2(COC(=O)c3ccccc3N3C(=O)C[C@H](C)C3=O)CC[C@H](OC)[C@@]34[C@@H]5C[C@H]6[C@H](OC)[C@@H]5[C@](O)(C[C@@H]6OC)[C@](O)([C@@H](OC)[C@H]23)[C@@H]14` [Methyllycaconitine citrate] had a nuclei count of 109.
